PubChem BioAssay
The source made the active and inactive calls. Unless noted, no rule for the calls is given here.

What was measured:
[1] = kinase inhibitors against Plasmodium liver-stage infection, cell-based, known kinase inhibitor set, luminescence, hepatoma host viability (AID 624392); details: Plasmodium liver stage in hepatoma cells, luciferase luminescence, concentration not given here; liver cell % of control: measured here: host liver cell viability; parasite % of control: stronger effect = lower value;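 also: infected cells incubated roughly two days before readout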
[2] = tested on: Hepatitis C virus NS3 helicase; assay: HCV NS3 helicase inhibitors, primary screen, biochemical, fluorescence polarization, LOPAC1280 library (AID 687035; in the data active = inhibition above about 37%); details: Purified HCV NS3 helicase, Cy5-dT15 ssDNA binding fluorescence polarization; stronger effect = higher value; concentration not given here
[3] = Cy5 fluorescence quenching or enhancement artefacts, artefact control for HCV NS3 helicase inhibitor project, biochemical, LOPAC1280 (AID 687037); details: Cy5-DNA-NS3h complex fluorescence interference counterscreen

SMILES	liver cell % of control [1] [%]	parasite % of control [1]	inhibition [2]	fluorescence ratio (interference) [3]
NC1CCC(Nc2nc(Nc3ccc(S(=O)(=O)N4CCCCC4)cc3)c3ncn(-c4ccccc4)c3n2)CC1 (stereo unspecified)	103	336% (inactive)		
COC(=O)c1ccc2c(c1)[nH]c(=O)c1c(Nc3ccc(OC(F)(F)F)cc3)ncnc12	107	97.4% (inactive)		
CCN1CCN(Cc2ccc(NC(=O)c3ccc(C)c(NC(=O)C4=NN(c5ccccc5)C(=O)C4)c3)cc2C(F)(F)F)CC1	101	72.3% (inactive)		
COc1cc(NC(=O)c2cnc(N)o2)cc(C(=O)Nc2cccc(C(F)(F)F)c2)c1	87.7	106% (inactive)		
C=CC(=O)Nc1ccc(Nc2nc(NC3CCC(N(C)C)CC3)nc3c2ncn3C(C)C)cc1 (stereo unspecified)	57.1	6.69% (inactive)		
NS(=O)(=O)c1ccc(-c2cccc(C=C3SC(=O)NC3=O)c2)cc1	87.7	17% (inactive)		
CCN1CCN(Cc2ccc(NC(=O)c3ccc(C)c(NC(=O)C(=O)c4c[nH]c5ccccc45)c3)cc2C(F)(F)F)CC1	69.8	99.9% (inactive)		
CCN1CCN(Cc2ccc(NC(=O)c3cc(NC(=O)c4nccnc4N)cc(OC)c3)cc2C(F)(F)F)CC1	98.4	64.5% (inactive)		
COc1cc(C(=O)NC2CCN(C)CC2)ccc1Nc1ncc2c(n1)N(C1CCC(O)CC1)CCC(=O)N2C (stereo unspecified)	103	180% (inactive)		
CS(=O)(=O)Nc1ccc(-c2cc(C=C3SC(N)=NC3=O)c[nH]c2=O)cc1	97.7	127% (inactive)		
CC(C)(C)OC(=O)NC(COc1cncc(Br)c1)Cc1c[nH]c2ccccc12 (stereo unspecified)	95.1	98.7% (inactive)		
COc1cc(NC(=O)c2ccno2)cc(C(=O)Nc2cccc(C(F)(F)F)c2)c1	96.7	70% (inactive)		
CCN1CCN(Cc2ccc(NC(=O)c3ccc(C)c(NC(=O)c4ccnnc4)c3)cc2C(F)(F)F)CC1	104	100% (inactive)		
CC(C)Oc1cc(C(=O)N2CCC(N3CCCCC3)CC2)ccc1Nc1nnc(Cl)c(Nc2ccccc2S(C)(=O)=O)n1	98.2	81.6% (inactive)		
Fc1cccc(/C=N\N=C/c2cccc(F)c2)c1			-2% (inactive)	1 (inactive)
CCOC(=O)N1CCN(/[N+]([O-])=N\Oc2ccc([N+](=O)[O-])cc2[N+](=O)[O-])CC1			-3% (inactive)	1.1 (inactive)
Nc1ccc(-c2cnc(N)c(C(=O)c3cccnc3)n2)cn1	97.9	132% (inactive)		
CCN1CCN(Cc2ccc(NC(=O)c3ccc(C)c(NC(=O)c4ccc5n[nH]nc5c4)c3)cc2C(F)(F)F)CC1	104	112% (inactive)		
COc1ccc(CNc2nc(NCc3ccc(OC)cc3)c3ncn(C4CCCC4)c3n2)cc1	90.6	265% (inactive)		
COc1cc(C(=O)NC2CCN(C)CC2)ccc1Nc1ncc2c(n1)N(Cc1ccccc1)CCC(=O)N2C	97.7	579% (inactive)		
CC(=O)/C(C)=N\O			-1% (inactive)	1.1 (inactive)
NC1=NC(=O)C(=Cc2ccc(-c3ccc(S(N)(=O)=O)cc3)o2)S1	104	97.3% (inactive)		
CC(C)n1cnc2c(Nc3cccc(Cl)c3)nc(N(CCO)CCCO)nc21	81.2	381% (inactive)		
Cc1ccc(C(=O)Nc2cccc(C(F)(F)F)c2)cc1NC(=O)c1cnnc2ccccc12	104	44.2% (inactive)		
CCN1CCN(Cc2ccc(NC(=O)c3cc(NC(=O)c4ccc5n[nH]nc5c4)cc(OC)c3)cc2C(F)(F)F)CC1	101	138% (inactive)		
CCC(CO)Nc1nc(Nc2cccc(Cl)c2)c2ncn(C(C)C)c2n1 (stereo unspecified)	90.3	477% (inactive)		
CC(C)ON([C@@H](C(=O)NO)C(C)C)S(=O)(=O)c1ccc(-c2ccccc2)cc1			-1% (inactive)	0.9 (inactive)
CCN1CCN(Cc2ccc(NC(=O)c3ccc(C)c(C=Cc4cnc(Nc5cc(N6CCNCC6)nc(C)n5)cn4)c3)cc2C(F)(F)F)CC1	96.8	369% (inactive)		
